Among the data in PubChem BioAssay (EPA / NIEHS) are outcome and AC50 values, retold here.

Experiment [1] is described as follows: Tanguay_ZF_120hpf_MUSC: Oregon State University Tanguay Lab 120 Hour Post-fertilization zebrafish Assay for Muscle Malformation (AID 2284401). Put shortly:
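Scored as a binary brightfield endpoint at 120 hpf, fitted versus DMSO. Single dechorionated wild-type (Tropical 5D) zebrafish embryos per well, statically exposed at 28C from 6 hpf onward with final DMSO 0.64%.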

The nature of experiment [2]: CCTE_Shafer_MEA_dev_firing_rate_mean: CCTE's Neural Network Formation Assay for Mean Firing Rate, Shafer Lab (AID 2284031).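 Also: curve fitted for loss of firing so AC50 reflects decreased mean firing rate.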 The method, boiled down:
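Spike frequency (spikes/recording length, averaged over active electrodes) was recorded on days 5, 7, 9 and 12 and collapsed to AUC; rat cortical cultures received compound continuously over 12 days of network development.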

Experiment [3] in a line: CCTE_Shafer_MEA_dev_per_burst_spike_percent: CCTE's Neural Network Formation Assay for Percent of Spikes in a Burst, Shafer Lab (AID 2284032).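 Also: fitted as a decrease in burst spike percentage below DMSO baseline.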 Put shortly:
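Value is trapezoidal AUC over recordings on days 5, 7, 9 and 12 of the well-mean fraction of spikes falling in single-electrode bursts; rat cortical cultures exposed continuously from plating, treatment renewed DIV 5 and 9, fitted downward against DMSO.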

The nature of experiment [4]: CCTE_Shafer_MEA_dev_active_electrodes_number: CCTE's Neural Network Formation Assay for Number of Active Electrodes, Shafer Lab (AID 2284040; active = hit-call score of the fitted dose curve at least 0.9, where 1 is the maximum;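 also: potency for loss of active electrodes versus DMSO so lower counts are hits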). The method, boiled down: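 Counts electrodes per well firing at least 5 spikes/min, recorded on days 5, 7, 9 and 12 in rat cortical cultures dosed continuously from plating (treatment refreshed DIV 5, 9). Value is the area under the curve over recordings, fitted downward relative to DMSO.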

Experiment [5] is described as follows: CCTE_Shafer_MEA_dev_burst_rate: CCTE's Neural Network Formation Assay for Burst Rate, Shafer Lab (AID 2284042).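 Also: potency for loss of burst rate below DMSO control.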 The method, boiled down:
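Developmental network assay measuring how 12-day exposure of rat cortical neuron cultures alters bursting on extracellular MEA recordings. Values are AUC of well-mean burst rate across four recording days, relative to DMSO vehicle.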

The nature of experiment [6]: CCTE_Shafer_MEA_dev_bursting_electrodes_number: CCTE's Neural Network Formation Assay for Number of Bursting Electrodes, Shafer Lab (AID 2284043; active = hit-call score of the fitted dose curve at least 0.9, where 1 is the maximum;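 also: potency is for loss of bursting electrodes relative to DMSO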). Put shortly:
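Number of electrodes reaching ≥1 burst every 2 min was recorded at DIV 5, 7, 9 and 12 and collapsed as trapezoidal area under the curve. Cultures were rat cortical neurons on MEA plates, dosed continuously from plating with medium and treatment refreshed on DIV 5 and 9.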

Experiment [7] can be described thus: CCTE_Shafer_MEA_dev_burst_duration_mean: CCTE's Neural Network Formation Assay for Mean Burst Duration, Shafer Lab (AID 2284045).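 Also: curve fitted for loss meaning shorter burst duration than DMSO.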 The method, boiled down:
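Mean single-electrode burst duration (first to last spike), averaged over bursting electrodes per well, then integrated as area-under-curve across recordings at days 5, 7, 9 and 12. Rat cortical cultures on MEAs, compound present from plating, refreshed at feeds.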

Experiment [8] can be described thus: CCTE_Shafer_MEA_dev_interburst_interval_mean: CCTE's Neural Network Formation Assay for Mean Interburst Interval, Shafer Lab (AID 2284046).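 Also: well-mean interburst interval of bursting electrodes as AUC over four recording days; curve fitted for decrease in interburst interval relative to DMSO.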 The method, boiled down: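 Network formation assay in primary rat cortical cultures, exposed from DIV 0 to 12. Mean interburst interval per well, integrated as AUC over four recordings.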
The nature of experiment [9]: CCTE_Shafer_MEA_dev_inter_network_spike_interval_mean: CCTE's Neural Network Formation Assay for Mean Inter-network Spike Interval, Shafer Lab (AID 2284047).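 Also: potency for a decrease in mean inter-network spike interval below DMSO.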 The method, boiled down: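 Compound was given at plating to primary rat cortical neurons and renewed with full medium changes on DIV 5 and 9. Extracellular activity was recorded on days 5, 7, 9, 12; AUC values were fitted for loss relative to DMSO control.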

Experiment [10] is described as follows: CCTE_Shafer_MEA_dev_network_spike_number: CCTE's Neural Network Formation Assay for Number of Network Spikes, Shafer Lab (AID 2284048).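 Also: synchronized bursts across electrodes counted on days 5 7 9 12 and integrated as AUC; fit as a loss of signal meaning fewer network spikes than DMSO.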 Put shortly: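 Number of network spikes (coordinated firing across electrodes) recorded on days 5, 7, 9 and 12 and summarised as area under the curve. Rat cortical cultures on MEA, continuous compound exposure with full medium/treatment exchange at DIV 5 and 9.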

Experiment [11] can be described thus: CCTE_Shafer_MEA_dev_network_spike_peak: CCTE's Neural Network Formation Assay for Mean Number of Electrodes in Network Spike, Shafer Lab (AID 2284049).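 Also: fitted for loss of signal meaning fewer electrodes in network spikes than DMSO.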 The method, boiled down: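 Rat cortical primary culture, 1.5 x 10^5 cells/well, 48-well MEA (16 electrodes/well). Dosing day 0 through DIV 12, full media/compound exchange DIV 5, 9. AxIS adaptive spike detection; AUC over days 5/7/9/12; loss-of-signal vs DMSO.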

Experiment [12] is described as follows: CCTE_Shafer_MEA_dev_spike_duration_mean: CCTE's Neural Network Formation Assay for Mean Spike Duration, Shafer Lab (AID 2284051).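 Also: mean network spike duration pooled as area under curve over DIV 5 to 12 recordings; potency for a decrease in mean network spike duration versus DMSO.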 Put shortly: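 With DMSO as baseline, loss of mean network spike duration was scored from extracellular recordings of rat cortical neurons on MEA plates. Exposure spanned plating to DIV 12; the four recording days were collapsed into one AUC value.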

A short description of experiment [13]: CCTE_Shafer_MEA_dev_network_spike_duration_std: CCTE's Neural Network Formation Assay for Standard Deviation of Network Spike Duration, Shafer Lab (AID 2284052).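 Also: hits are decreases in network spike duration SD versus DMSO vehicle.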 The method, boiled down:
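Developing networks of rat cortical neurons were exposed over twelve days in vitro on 48-well MEA plates. Trapezoidal AUC of recordings (DIV 5–12) was analysed for signal loss relative to DMSO vehicle.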

The nature of experiment [14]: CCTE_Shafer_MEA_dev_per_network_spike_spike_number_mean: CCTE's Neural Network Formation Assay for Mean Number of Spikes in a Network Spike, Shafer Lab (AID 2284053). Put shortly:
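First, rat cortical cells (1.5 x 10^5/well) were seeded onto MEA wells; second, dosing began at plating and was refreshed on DIV 5 and 9; finally, network-spike spike counts across DIV 5–12 were summarized as AUC.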

The nature of experiment [15]: CCTE_Shafer_MEA_dev_per_network_spike_spike_percent: CCTE's Neural Network Formation Assay for Percent of Spikes in a Network Spike, Shafer Lab (AID 2284054). The method, boiled down: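 Metric: fraction of spikes falling in a 0.05 s window at network-spike peaks. Recordings were made on days 5, 7, 9 and 12 and collapsed by trapezoidal AUC. Cultures were rat cortical neurons on MEA plates, dosed continuously from plating, re-dosed at media changes.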

A short description of experiment [16]: CCTE_Shafer_MEA_dev_LDH: CCTE's Lactate Dehydrogenase Assay for Cytotoxicity in the Neural Network Formation Assay, Shafer Lab (AID 2284068; active = hit-call score of the fitted dose curve at least 0.9, where 1 is the maximum;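 also: exposure for twelve days from plating with re-dosing on DIV 5 and 9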). The method, boiled down: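 Developing rat cortical networks on MEA plates are exposed to compound for 12 days from plating. LDH activity is measured spectrophotometrically, with DMSO as baseline.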
The nature of experiment [17]: CCTE_Shafer_MEA_dev_AB: CCTE's Alamar Blue Assay for Cytotoxicity in the Neural Network Formation Assay, Shafer Lab (AID 2284083; active = hit-call score of the fitted dose curve at least 0.9, where 1 is the maximum;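 also: resazurin reduction fluorescence as viability of cultured neurons; twelve days of exposure from plating with re-dosing on DIV 5 and 9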). The method, boiled down: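 Cytotoxicity companion to the developmental MEA: primary rat cortical neurons, 12-day exposure starting day 0, compound refreshed DIV 5 and 9; resazurin fluorescence, fitted against DMSO vehicle.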
(Alamar Blue is a resazurin reagent that responds to reducing activity.)

Experiment [18] in a line: CCTE_Shafer_MEA_dev_mutual_information_norm: CCTE's Neural Network Formation Assay for Mutual Information Normalization, Shafer Lab (AID 2284091).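 Also: mutual information between electrodes summarised as area under curve across four recording days; potency is for a decrease in mutual information relative to DMSO.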 Put shortly: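 Shared information across electrodes, tracked on days 5, 7, 9 and 12 of network development and collapsed as trapezoidal area under the curve. Rat cortical cultures were treated continuously from plating, with treatment renewed at feeds on DIV 5 and 9; DMSO baseline, negative-direction fit.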

Experiment [19] in a line: CCTE_Mundy_HCI_Cortical_Synap_Neur_Matur_NeuriteSpotCountPerNeuriteLength: CCTE's Synaptogenesis and Neurite Maturation Assay in rat cortical cells for Neurite Spot Count per Neurite Length, Mundy Lab (AID 2284210). Put shortly: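 Synaptophysin spots per unit neurite length, measured by automated imaging of MAP2/synaptophysin/Hoechst-stained neurons. Cultures from rat cortex received chemical at DIV 7 with media change through DIV 12; glial growth arrested by AraC at DIV 5; DMSO baseline.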

Experiment [20] can be described thus: CCTE_Mundy_HCI_Cortical_NOG_NeuriteLength: CCTE's Neurite Outgrowth Assay in rat cortical cells for Neurite Length, Mundy Lab (AID 2284213).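 Also: neurites imaged about 48 to 50 h after chemical exposure began.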 The method, boiled down: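 First, rat primary cortical cells were plated and, 2 h later, given test chemical as a 1/10 dilution. Finally, βIII-tubulin immunostaining enabled automated imaging of neurite length.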
Experiment [21] can be described thus: CCTE_Mundy_HCI_Cortical_Synap_Neur_Matur_NeuriteLength: CCTE's Synaptogenesis and Neurite Maturation Assay in rat cortical cells for Neurite Length, Mundy Lab (AID 2284214). Put shortly:
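Neurite length quantified by automated high-content imaging of MAP2, synaptophysin and Hoechst staining. Rat cortical cells received chemical from DIV 7 to DIV 12 […], glial growth arrested by AraC at DIV 5; DMSO baseline.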

A short description of experiment [22]: CCTE_Mundy_HCI_Cortical_Synap_Neur_Matur_SynapseCount: CCTE's Synaptogenesis and Neurite Maturation Assay in rat cortical cells for Synapse Count, Mundy Lab (AID 2284218). Put shortly: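 High-content imaging of synaptophysin puncta per MAP2-positive neuron (Hoechst nuclei) in rat cortical cells exposed DIV 7–12 after glial arrest with AraC at DIV 5; decrease relative to DMSO scored.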

Experiment [23] can be described thus: CCTE_Mundy_HCI_hN2_NOG_NeuriteCount: CCTE's Neurite Outgrowth Assay in human hN2 cells for Neurite Count, Mundy Lab (AID 2284219; active = hit-call score of the fitted dose curve at least 0.9, where 1 is the maximum). The method, boiled down:
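In this morphology assay, hNP1-derived neurons received test chemical 2 h post-plating and were fixed two days later in warm paraformaldehyde/sucrose containing Hoechst 33342. Neurites, labelled by rabbit anti-βIII-tubulin (1:800) and Alexa Fluor-488 (1:500), were counted automatically.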

Experiment [24] is described as follows: CCTE_Mundy_HCI_hN2_NOG_NeuriteLength: CCTE's Neurite Outgrowth Assay in human hN2 cells for Neurite Length, Mundy Lab (AID 2284220; active = hit-call score of the fitted dose curve at least 0.9, where 1 is the maximum). Put shortly: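 Plate hNP1-derived neurons, then add chemical 2 h later as a 1/10 dilution. Stain with anti-βIII-tubulin then Alexa Fluor-488 secondary, and image automatically to measure neurite length.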
A short description of experiment [25]: CCTE_Mundy_HCI_hN2_NOG_NeuronCount: CCTE's Neurite Outgrowth Assay in human hN2 cells for Neuron Count, Mundy Lab (AID 2284221; active = hit-call score of the fitted dose curve at least 0.9, where 1 is the maximum). Put shortly: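 Read-out is the number of betaIII-tubulin-positive neurons imaged by automated high-content analysis, with DMSO as negative control.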
Experiment [26] is described as follows: CCTE_Mundy_HCI_Cortical_Synap_Neur_Matur_CellBodySpotCount: CCTE's Synaptogenesis and Neurite Maturation Assay in rat cortical cells for Cell Body Spot Count, Mundy Lab (AID 2284223). The method, boiled down: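 High-content imaging counts synaptophysin puncta on neuronal cell bodies per neuron after MAP2/synaptophysin immunostaining. Rat primary cortical cells, glia arrested with AraC at DIV 5, were exposed DIV 7–12; signal decrease measured against DMSO.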

Experiment [27] can be described thus: CCTE_Mundy_HCI_hNP1_Pro_ResponderAvgInten: CCTE's Proliferation Assay in human neuroprogenitor cells, Mundy Lab (AID 2284224; active = hit-call score of the fitted dose curve at least 0.9, where 1 is the maximum). The method, boiled down: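 Proliferation was scored as BrdU labelling intensity in human neural progenitors derived from WA09 embryonic cells, measured 26.25 hours after chemical dosing. Activity was fitted relative to DMSO.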
Experiment [28] is described as follows: CCTE_Mundy_HCI_Cortical_NOG_NeuronCount: CCTE's Neurite Outgrowth Assay in rat cortical cells for Neuron Count, Mundy Lab (AID 2284236; active = hit-call score of the fitted dose curve at least 0.9, where 1 is the maximum;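 also: neurons counted by imaging betaIII-tubulin and Hoechst stained cortical cells; cells exposed to compound for about 48 hours before fixation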). The method, boiled down: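 Read-out: neuron number by high-content imaging of betaIII-tubulin (Alexa Fluor-488) and Hoechst-labelled rat primary cortical cells.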
A short description of experiment [29]: CCTE_Mundy_HCI_hNP1_Casp3_7: CCTE's Caspase-Glo 3/7 Assay in human neuroprogenitor cells for Apoptosis, Mundy Lab (AID 2284240). The method, boiled down:
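Apoptosis is scored by activated caspase-3/7 luminescence in WA09-derived neural progenitor cells, measured 26.5 h after chemical dosing. Values represent gain of signal relative to DMSO vehicle.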

A short description of experiment [30]: CCTE_Mundy_HCI_Cortical_Synap_Neur_Matur_NeuronCount: CCTE's Synaptogenesis and Neurite Maturation Assay in rat cortical cells for Neuron Count, Mundy Lab (AID 2284242; active = hit-call score of the fitted dose curve at least 0.9, where 1 is the maximum;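 also: hits reduce neuron count versus DMSO baseline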). The method, boiled down: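 Neuron counts come from automated high-content imaging of Hoechst nuclei and MAP2/synaptophysin immunostaining at DIV 12, with loss of signal judged against DMSO. Cultures of rat cortical cells had glial growth arrested by AraC at DIV 5; chemical exposure began DIV 7.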

Inconclusive results are not listed. The source made the active and inactive calls. The calls were made as follows, unless noted: active = hit-call score of the fitted dose curve at least 0.9, where 1 is the maximum; inactive = score below 0.9.

`COC(=O)CCC(F)(F)C(F)(F)C(F)(F)C(F)(F)F`: the compound was classed as inactive in [1].

As for `OCC(F)(F)C(F)(F)C(F)(F)C(F)(F)C(F)(F)C(F)(F)C(F)(F)C(F)(F)CO`, in [1], the compound was classed as inactive.

As usually defined, the AC50 is the concentration at which the activity in the assay is half-maximal. `O.O.O.O.O.[Cd+2].[Cd+2].[Cl-].[Cl-].[Cl-].[Cl-]`: the half-maximal activity concentration (AC50) in experiment [2] was 0.227 µM (active); in [3] it was 0.316 µM (active); in [4] it was 0.362 µM (active); in experiment [5] it was 0.188 µM (active); in [6], 0.3 µM (active); in experiment [7], 0.375 µM (active). The AC50 in experiment [8] was 0.863 µM (active); in experiment [9], 0.0384 µM (active); in experiment [10], 0.117 µM (active); in [11] it was 0.372 µM (active); in experiment [12], 0.295 µM (active); in experiment [13], 0.181 µM (active). Further, the AC50 was 0.226 µM (active) in experiment [14]; 0.228 µM (active) in experiment [15]; 0.499 µM (active) in experiment [16]; 0.458 µM (active) in [17]; 0.135 µM (active) in [18]; 4.37 µM (active) in experiment [19]. The AC50 in experiment [20] is 30.8 µM (active); in [21], 1.84 µM (active); in experiment [22] it was 1.67 µM (active); in experiment [23], 30 µM (active); in [24], 31.6 µM (active); in experiment [25], 14.1 µM (active). The AC50 in [28] is 76.6 µM (active); in experiment [29] it was 50 µM (active); in experiment [30], 1.24 µM (active). The compound was classed as inactive in [26] and in experiment [27].

In the case of `C=C(C)C(=O)OCC(F)(F)C(F)(F)C(F)(F)C(F)(F)C(F)(F)C(F)(F)C(F)(F)F`, the compound was classed as inactive in experiment [1].

`CN(C(=O)C(F)(F)C(F)(F)C(F)(F)F)[Si](C)(C)C`: in [1], the compound was called inactive.
